WT yeast gro inh = growth inhibition of WT yeast, mitochondrial fusion screen. mitochondrial fusion phenotypic screen, WT strain. AID 1362. 2.1% of 190,000 active. inhibition, % at 10 µM; in the data active = inhibition above about 58%; tested in S. cerevisiae
DTT redox prof = compounds producing H2O2 with reducing agent – biochemical, NIH compound library profiling, artefact control for MLSCN library redox annotation, primary screen | AID 878 | DTT-dependent redox cycling H2O2, phenol red/HRP absorbance; 100% = 100 µM peroxide control, 0% = buffer | activation, % at 10 µM | 0.03% of 200,000 active;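 active = activation of at least 50% relative to the plate's high and low controls in the primary single-dose screen; inactive = activation below 50%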;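 note: compound incubated with DTT at 0.8 mM final as the reducing agent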
PKD1 kinase inh = inhibitors of human PKD1 kinase. Q15139. PKD1 kinase fluorescence polarization assay. inhibition, % (no concentration beside the values). 0.056% of 200,000 active. AID 797; in the data active = inhibition above about 50%
TNF death inh = blocks TNF-alpha induced death of Jurkat FADD-/- cells. activation (protection from cell death), % at 10 µM. Jurkat FADD-/- TNF necroptosis rescue, ATP luminescence, 24 h; 0 = TNF only, 100 = no-TNF cells. 0.068% of 220,000 active;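 active = activation, meaning protection from cell death, of at least 50% relative to plate controls; inactive = activation below 50%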;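 note: necroptosis triggered by 40 ng/mL TNF-alpha added together with compound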
PERK inhibitor = human PERK inhibition, primary cell-based screen. Q9NZJ5. CHO PERK-DD fusion, SEAP luminescence translation reporter. inhibition, % at 5.6 µM. 0.17% of 220,000 active. AID 1416;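 active = inhibition above the mean inhibition of all tested compounds plus 3 SD, set separately per screening campaign, cut at about 2.9% in these data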;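 note: PERK kinase domain activated by AP20187 dimerizer at 100 nM; 0% = DMSO with dimerizer and 100% = rapamycin at 8.4 µM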
L929 necroptosis = blocks zVAD induced death of L929 cells | L929 zVAD necroptosis rescue, ATP luminescence, 24 h; with zVAD 60 µM | viability rescue, % at 10 µM | 0.38% of 220,000 active | AID 1377;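 active = activation, scaled between plate controls, above about 75%, limit read from the data; inactive = activation under that limit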;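 note: 0% = zVAD with DMSO and 100% = DMSO alone without zVAD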
Active calls of the source: *; · = no result shown. Only some compounds are listed: those with a hit (about 2.4% of all), similar ones and a draw of the others.

SMILES | WT yeast gro inh | DTT redox prof | PKD1 kinase inh | TNF death inh | PERK inhibitor | L929 necroptosis
C[n+]1c2n(c3ccccc31)N=C(c1ccc(-c3ccccc3)cc1)CS2 | 87* | 0 | 0 | -7 | -1 | -3
CC1CC(N(C(=O)c2ccccc2Cl)c2ccccc2)c2ccccc2N1 (stereo not drawn) | 67* | -2 | -8 | -12 | 1 | 0
O=C(Oc1ccc([N+](=O)[O-])cc1)c1cncc(Br)c1 | 5 | -1 | 6 | 1 | 0 | 0
COc1ccccc1CC(=O)Nc1ccc2nc(C)sc2c1 | 9 | 0 | 1 | 1 | 0 | 0
O=C(NCC(c1cccnc1)N1CCOCC1)c1ccco1 (stereo not drawn) | 71* | 0 | -2 | 1 | 0 | 0
COc1ccc(CC(=O)N2CCOCC2)cc1OC | 87* | 2 | -3 | -1 | 0 | 0
Cc1occc1-c1nnc(SCC(=O)O)n1-c1ccccc1 | · | · | · | 0 | 1 | 1
COc1ccc(/C=N/NC(=O)c2cccc(OC(F)(F)C(F)F)c2)cc1O | -2 | 0 | 4 | 1 | 3 | 1
COc1cc(CN2CCN(C(C)C)C(CCO)C2)ccc1OCc1ccccc1 (stereo not drawn) | 5 | -1 | 3 | 2 | 0 | 0
COc1ccc(S(=O)(=O)N2CCCCCC2)cc1C(=O)OCc1c(C)noc1C | 97* | 0 | 3 | 2 | -2 | 0
Cc1nc(-c2cccnc2)sc1C(=O)N/N=C/c1ccccc1Cl | · | · | · | 3 | 1 | 1
COc1ccccc1N=Nc1nc(-c2ccccc2)c(-c2ccccc2)[nH]1 | 64* | -1 | -7 | -2 | -2 | 2
CC(C)(C)NC(=O)NC(=O)CN1CCN(C(c2ccccc2)c2ccccc2)CC1 | 54 | -2 | -4 | 2 | 0 | 22
COCCNC(=S)N(CCc1c(C)[nH]c2ccc(Cl)cc12)Cc1cccs1 | 74* | 0 | 1 | 3 | 1 | 2
COc1ccccc1CNc1nc2nc(C)c(C)c(=O)n2[nH]1 | 79* | 1 | -10 | 1 | 0 | 0
CCC12CC3CC(C1)CC(C(=O)NNC(N)=O)(C3)C2 | · | · | · | 5 | 1 | 0
C=CCN(c1ccccc1C(=O)O)S(=O)(=O)/C=C/c1ccccc1 | -12 | -1 | 9 | 1 | 1 | 1
N#CCCn1cc(C(=O)N2CCCCC2)c(-c2cccc([N+](=O)[O-])c2)n1 | 0 | -1 | -1 | -1 | 2 | 0
CCOC(=O)c1nc(Nc2ccc(Nc3ccccc3)cc2)c2ccccc2n1 | 72* | 0 | 4 | -4 | -1 | 16
S=c1[nH]nc(-c2cccc(Cl)c2)n1CCN1CCCCC1 | -7 | 0 | -5 | 4 | 0 | 0
COc1cccc(C(C(=O)NC2CCCC2)N(C(=O)c2ccco2)c2ccc(-n3cnnn3)c(C)c2)c1OC (stereo not drawn) | -3 | 1 | 0 | 1 | 1 | 0
CC(=O)Nc1cccc(-c2csc(Nc3ccc(Cl)cn3)n2)c1 | 76* | 0 | -8 | 0 | 2 | 6
CCCCNC(=O)CNC(=S)N(Cc1cc(OC)c(OC)c(OC)c1)C1CCCC1 | -21 | 0 | -16 | 2 | -1 | 0
CCCCOC(=O)C1C2C=C[C@]3(CN(CCCOC)C(=O)[C@H]13)O2 (stereo partly drawn) | -5 | 0 | -9 | -1 | 3.4* | 0
CC(/C=C/c1ccccc1)=N\NC(=S)NC(C)C | 71* | 0 | 2 | 0 | -1 | 1
O=C(NCC(c1ccco1)N1CCCCC1)c1ccc(OCc2ccccc2)cc1 (stereo not drawn) | 71* | 0 | 2 | 0 | 0 | 1
CCc1ccc(NC(=O)N(Cc2ccco2)C(C)c2cccs2)cc1 (stereo not drawn) | 2 | 0 | 4 | -1 | -1 | 0
COc1cccc(-n2c(=O)n(Cc3ccccc3)c(=O)c3[nH]cnc32)c1C | · | · | · | -1 | 0 | 0
O=C(Nc1ccccc1Cl)c1cccc(NS(=O)(=O)c2ccccc2)c1 | 21 | 0 | -10 | 0 | 0 | 1
O=[N+]([O-])c1cccc(-c2csc(N/N=C/c3cccc(O)c3)n2)c1 | 84* | -1 | -2 | -1 | -1 | 54
